HT1080 IDH1KD tx: kills HT-1080 cells with IDH1 knockdown | AID 686971 | Potency, µM (series often up to 46.1 µM), for the others: at the top dose activity, negative = toxicity, actives largely listed as cytotoxic | 2% of 360,000 active | HT-1080 IDH1 knockdown viability, ATP luminescence, 48 h;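 also: potency is read from the fitted curve at half-maximal effect; 0% = DMSO wells and -100% = cell-free medium wells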
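HT-1080-IDH1KD cells (IDH1 knocked down), 750/well in RPMI with 5% FBS, treated with compound 48 h at 37 degrees C. Viability by CellTiter-Glo luminescence, normalised to DMSO and no-cell wells; concentration-response curves classed.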
HT1080-NT tox: kills 2HG-producing HT-1080-NT fibrosarcoma cells. 1.6% of 360,000 active. HT-1080-NT fibrosarcoma viability, CellTiter-Glo ATP luminescence, 48 h. Potency, µM (doses to about 46.1 µM), for the others: at the highest dose activity, negative = less viability, usual class: cytotoxic;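 also: NT is the 2HG producing partner of a matched IDH1 knockdown line; potency is read from the fitted curve at half-maximal effect; 0% = DMSO-treated cells and -100% = media-only wells without cells; nearly all actives have a fitted effect of over 55% in size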
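Read-out is CellTiter-Glo luminescence after 10 minutes at room temperature, following 48 hours' compound treatment of HT-1080-NT cells (750 cells/well, RPMI, 5% FBS, 37 degrees C).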
IL-1B inflam inh: inflammasome signaling inhibition, IL-1 beta readout; THP-1 LPS/ATP IL-1B secretion, AlphaLISA, 16 h; hits give low values; activity change, % at 57.5 µM; 4.7% of 360,000 active; AID 743279; in the data active = activity change below about -50%; inconclusive = mostly about -30% to -49%
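THP-1 cells pretreated 1 hr with compounds (up to 57.5 uM final), then stimulated with LPS (250 ng/mL final) plus ATP (1.25 mM final); secreted IL-1B measured by AlphaLISA after 16 hr, decreased signal indicating inhibition.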
ALOX12 inh: ALOX12 (human) lipoxygenase inhibition | P18054 | purified 12hLO, xylenol orange hydroperoxide absorbance | Potency, µM (series often up to 108 µM), for the others: at the top dose activity change, negative = inhibition, actives largely listed as inhibitors | 1.1% of 580,000 active; also: potency is read from the fitted curve at half-maximal effect
Target sequence (P18054 whole entry, looked up): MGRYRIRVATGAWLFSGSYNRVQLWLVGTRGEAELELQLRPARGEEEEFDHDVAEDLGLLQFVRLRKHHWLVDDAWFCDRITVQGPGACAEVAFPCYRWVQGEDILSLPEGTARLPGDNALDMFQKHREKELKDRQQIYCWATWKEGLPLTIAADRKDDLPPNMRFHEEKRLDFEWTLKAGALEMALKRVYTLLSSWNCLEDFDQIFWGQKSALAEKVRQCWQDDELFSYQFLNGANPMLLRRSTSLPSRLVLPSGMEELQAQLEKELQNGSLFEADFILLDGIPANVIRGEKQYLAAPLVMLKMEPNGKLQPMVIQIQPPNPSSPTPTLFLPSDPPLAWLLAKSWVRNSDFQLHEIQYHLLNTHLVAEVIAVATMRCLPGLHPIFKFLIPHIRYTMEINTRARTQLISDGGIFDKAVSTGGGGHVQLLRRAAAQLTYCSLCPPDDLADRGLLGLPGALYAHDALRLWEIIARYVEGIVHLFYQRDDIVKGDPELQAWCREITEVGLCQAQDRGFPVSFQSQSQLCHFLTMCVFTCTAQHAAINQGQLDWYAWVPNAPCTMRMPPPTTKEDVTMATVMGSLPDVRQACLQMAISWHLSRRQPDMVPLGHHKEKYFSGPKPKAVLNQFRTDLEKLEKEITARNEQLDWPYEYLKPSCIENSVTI
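Purified human 12hLO (150 nM final) in 25 mM Hepes, 0.01% Triton X-100, pH 7.0 was preincubated 15 min at room temperature with compound. Then 40 uM arachidonic acid was added, 30 min. Hydroperoxide was read by Fe-XO absorbance ratio 573/405 nm.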
DT40 TDP1 CPT: DT40-hTDP1 cell growth loss with CPT | chicken DT40 Tdp1-/-;hTDP1 cells + 20 nM CPT, ATP luminescence, 48 h | Potency, µM (top dose mostly 46.2 µM), for the others: at the top dose activity change, negative = growth inhibition, most hits filed as inhibitors | 12% of 420,000 active; also: potency is read from the fitted curve at half-maximal effect; nearly all actives have a fitted effect of over 55% in size
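Chicken DT40 Tdp1-/- cells stably complemented with human TDP1 were seeded at 400 cells/well in medium containing 20 nM camptothecin, exposed to pin-transferred compounds, and grown at 37 °C for at least 48 hr. Viability was read as ATP luminescence.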
TDP1 cell noCPT: qHTS for Inhibitors of human tyrosyl-DNA phosphodiesterase 1 (TDP1): qHTS in cells in absence of CPT; DT40 Tdp1-/- hTDP1 cells, no CPT, ATP luminescence, 48 h; Potency, µM (series often up to 46.2 µM), without a hit: at the highest dose activity change, negative = growth inhibition, most hits filed as inhibitors; AID 686978, 2013; 15% of 420,000 active; also: potency is read from the fitted curve at half-maximal effect; nearly all actives have a fitted effect of over 55% in size
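Chicken DT40 Tdp1-/- cells stably complemented with human TDP1 were seeded at 400 cells/well with DMSO in place of 20 nM camptothecin. After compound pinning, cells grew at least 48 hr at 37 °C; viability read by CellTiter-Glo luminescence.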
An asterisk follows results filed as active; ? = inconclusive; . = no result shown; ! = not active in a repeat; [ ] = dose if it differs, or a comment. Shown is part of a subset that was picked to be rich in hits. Unless noted, calls follow the shape of the dose curve; as a rule, active = well fitted curve in the direction sought with a large enough effect; inconclusive = small, poorly fitted or top-dose-only effect, or another doubt; inactive = no such curve, though single readings can be large; an effect the other way counts as inactive or inconclusive. Unless noted, % is scaled to controls: 0 for no effect and ±100 for the full control effect.

SMILES | HT1080 IDH1KD tx | HT1080-NT tox | IL-1B inflam inh | ALOX12 inh | DT40 TDP1 CPT | TDP1 cell noCPT
O=C1NN(c2ccccc2)C(=O)/C1=C/c1ccc(Sc2ccc(Cl)cc2)o1 | -6% | -9% | 15 | 16µM* | ? | 21µM*
COc1ccc(CN(C)C(=O)c2ccccc2OCc2c(C)noc2C)c(OC)c1 | -1% | -1% | 34 | 12% | -14% | -17%
O=C(NCc1ccncc1)c1ccccc1Nc1ccccc1 | . | . | . | 51% | . | .
COC(=O)c1cnc(Nc2nc(C(N)COCc3ccccc3)cs2)nc1C(F)(F)F (centres undefined) | -12% | -22% | -25 | 5% | ? | 15µM*
CC(C)(C)NC(=S)N/N=C/c1cccnc1 | 8% | 22% | -1 | ? | 15µM* | 26µM*
O=CNc1ccc2c(c1)Cc1cc([N+](=O)[O-])ccc1-2 | 5.2µM* | 5.8µM* | -55* | -14% | ? | 13µM*
O=S(=O)(Nc1cccc2c1CCCC2)c1ccccc1Cl | . | . | . | 131% | . | .
O=C(N/C=N/OCc1ccc(Cl)cc1Cl)NOCc1ncc(C(F)(F)F)cc1Cl | 26µM* | ? | -14 | ? | ? | 15µM*
CNC(=O)C1CCN(C(=O)c2ccc(C)cc2)CC1 | . | . | . | 27% | . | .
Cc1ccc(S(=O)(=O)N2CC3(O)CN(C(=O)OC(C)C)N(C(=O)OC(C)C)CC3(OC(=O)NCC3CCCCC3)C2)cc1 (centres undefined) | ? | ? | ? | ? | 16µM* | ?
O=C1CCN(S(=O)(=O)c2ccccc2)CCCC(C(=O)NCCN2CCOCC2)CCN1 (centres undefined) | . | . | . | 25% | . | .
CCOc1cc(/C=C2\NC(=O)NC2=O)cc(Cl)c1OCC | . | . | . | 5% | . | .
CC(=O)Nc1ccc(NC(=O)CCn2nnc3ccccc32)cc1 | 11% | 0% | -10 | -10% | ? | 23µM*
CCCCn1c(N)c(N(CCC(C)C)C(=O)c2ccc([N+](=O)[O-])s2)c(=O)[nH]c1=O | -14% | -17% | 53 | ? | 23µM* | ?
COc1cc(/C=C/C(=O)N2C(=O)c3cccc(N)c3C2=O)cc(OC)c1OC | -8% | -9% | -20 | 2% | 5.8µM* | 29µM*
NC(=O)NNc1ncc(C(F)(F)F)cc1Cl | 10% | 6% | -8 | -3% | 2% | 7%
COc1ccc(OC)c(CNC(=O)c2cc(=O)[nH]c3ccc(S(=O)(=O)N4CCCCC4C)cc23)c1 (centres undefined) | . | . | . | -25% | ? | 16µM*
O=[N+]([O-])c1ccc(/C=N/n2cnc3ccccc32)s1 | ? | ? | -74* | -13% | 3.7µM* | 3.7µM*
O=C(N[C@@H](Cc1ccccc1)C(=O)NCc1cccs1)c1cccs1 | . | . | . | -17% | . | .
COC(=O)[C@@]12C[C@@H](CC(=O)NCc3cccc(C(F)(F)F)c3)C(=O)N(Cc3ccccc3)C1=CCC(C)(C)C2 | ? | ? | -78* | 1% | ? | ?
CCOc1ccc(NC(=O)c2nn(Cc3ccccc3)c(=O)c3ccccc23)cc1 | . | . | . | 10% | . | .
COC(=O)c1sc2nc3c(cc2c1N)C(=O)CC(C)(C)C3 | 26%[9.24 µM] | 2% | -3 | 18% | -20% | -11%
COc1cccc(/C=N/NC(=O)COc2cccc3cccnc23)c1O | 18µM* | -21% | 120 | -8% | 7.3µM* | 4.1µM*
CCOCCCNCc1ccc(C)s1 | . | . | . | -2% | . | .
N#CCCn1c(=O)c(CCc2ccccc2)nc2cnc(Oc3ccccc3)nc21 | . | . | . | 0% | 3% | ?
SMILES | HT1080 IDH1KD tx | HT1080-NT tox | IL-1B inflam inh | ALOX12 inh | DT40 TDP1 CPT | TDP1 cell noCPT
O=C(Nc1cccc(Cl)c1)C(Cc1ccccc1)n1cccc1 (centres undefined) | . | . | . | 0% | 23µM* | 18µM*
Cc1ccc(NS(=O)(=O)c2cc(C(=O)NCCSc3ccc(C)cc3)ccc2C)cc1 | ? | ? | -53* | -20% | ? | ?
Cc1ccc(Cc2c(-c3ccco3)nc3ccc(Br)cn23)cc1 | 16µM* | 18µM* | -16 | 40µM* | ? | ?
Cc1cccc(C)c1NC(=O)c1cc(S(=O)(=O)N2CCc3ccccc32)cn1C | 3% | 16% | 16 | 39% | -3% | -23%
Cc1ccc(C)c(S(=O)(=O)N2CCCC(Cn3c(C)nc4cccnc43)C2)c1 (centres undefined) | . | . | . | 3% | . | .
O=C(Nc1cccc(C(F)(F)F)c1)N1CCN(C(=O)Nc2cccc(C(F)(F)F)c2)CC1 | -11% | -2% | 39 | 0% | -10% | -9%
C/C=C/CSc1nc2c(c(=O)n(C)c(=O)n2C)n1Cc1ccc(Cl)cc1 | . | . | . | -23% | . | .
CCOC(=O)c1cc(-c2ccccc2)n(CC(=O)Nc2ccc(OC)cc2)c1C | -8% | -9% | -9 | 8% | -29% | ?
CCC(=O)N1Cc2ccccc2CC2(CCCCN2Cc2ccncc2)C1 (centres undefined) | . | . | . | 6%[6.33 µM] | . | .
CC1CCC2(CC1)NC(=O)N(CC(=O)Nc1cccc(C(F)(F)F)c1)C2=O (centres undefined) | . | . | . | 17% | . | .
CC(C)Oc1ccc(Nc2cc3c(cn2)cc(-c2cccnc2)n3C)cc1 | . | . | . | -38% | . | .
COc1ccc(CNC(=O)c2cccn2-c2nnc(N3CCCCC3)s2)c(OC)c1 | . | . | . | -8% | ? | 23µM*
CCN(CC)C(=O)C1CCCN(c2ccc([N+](=O)[O-])cc2/C=N/NC(=O)c2cccc(O)c2)C1 (centres undefined) | 7% | 4% | -61* | 0% | ? | ?
COc1cccc(C(O)c2ncc(-c3ccccc3)[nH]2)c1 (centres undefined) | 7% | 15% | 18 | -2% | ? | -23%
Cc1ccc(C2=NC3(CCN(C(=O)c4ccoc4)CC3)ON2)cc1 | . | . | . | -11% | . | .
Cc1cc(N2CCN(C)CC2)nc2ccc(NC(=O)c3ccccc3F)cc12 | ? | -19% | -56* | -2% | 18µM*! | ?
Cc1cc(C)cc(N=Cc2ccc([N+](=O)[O-])s2)c1 | 21µM* | ? | -104* | -9% | 2.6µM* | 2.6µM*
CN(Cc1ccccc1)Cc1nc2c(c(=O)n(C)c(=O)n2C)n1CCc1ccccc1 | 0% | 13% | -10 | 7% | 13µM* | 18µM*
CC(C)(C)N1CC(c2nc3ccccc3n2Cc2ccc3ccccc3c2)CC1=O (centres undefined) | . | . | . | -31% | . | .
COc1ccc(-c2c(C(F)(F)F)oc3cc(OC(=O)C(C)C)ccc3c2=O)cc1OC | . | . | . | -61% | . | .
C=CCOc1c(Cl)cc(C(=S)N2CCCC2)cc1OCC | 9.2µM* | ? | 2 | 5% | 5.8µM* | 7.3µM*

Screens from PubChem BioAssay.
